Holding throughout (details): Compound concentration 20.0 uM, Protein concentration 2.0 uM, Result type QC Liability
The target in experiment [1] is Tyrosine-protein kinase ABL1 (Homo sapiens) (UniProt P00519).
Experiment [2] concerns the target Cyclin-dependent kinase 2 (Homo sapiens) (UniProt P24941).
Experiment [3] addresses Casein kinase I isoform delta (Homo sapiens) (UniProt P48730).
In experiment [4] the target is Glycogen synthase kinase-3 beta (Homo sapiens) (UniProt P49841).
The target of experiment [5] is Mitogen-activated protein kinase 1 (Homo sapiens) (UniProt P28482).
Mitogen-activated protein kinase 1 (Homo sapiens), sequence (P28482 whole entry): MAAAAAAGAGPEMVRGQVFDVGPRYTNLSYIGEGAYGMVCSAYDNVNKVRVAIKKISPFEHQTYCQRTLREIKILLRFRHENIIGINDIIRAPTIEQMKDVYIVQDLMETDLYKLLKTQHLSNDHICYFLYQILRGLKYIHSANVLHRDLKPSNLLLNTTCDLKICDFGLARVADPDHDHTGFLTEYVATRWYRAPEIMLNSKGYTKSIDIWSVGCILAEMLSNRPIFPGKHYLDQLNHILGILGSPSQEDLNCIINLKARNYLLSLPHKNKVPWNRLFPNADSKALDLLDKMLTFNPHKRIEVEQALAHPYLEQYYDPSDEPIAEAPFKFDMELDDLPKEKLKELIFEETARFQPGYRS
Experiment [6] has as its target T1, Aurora kinase A (Homo sapiens) (UniProt O14965).
T1 sequence (whole entry): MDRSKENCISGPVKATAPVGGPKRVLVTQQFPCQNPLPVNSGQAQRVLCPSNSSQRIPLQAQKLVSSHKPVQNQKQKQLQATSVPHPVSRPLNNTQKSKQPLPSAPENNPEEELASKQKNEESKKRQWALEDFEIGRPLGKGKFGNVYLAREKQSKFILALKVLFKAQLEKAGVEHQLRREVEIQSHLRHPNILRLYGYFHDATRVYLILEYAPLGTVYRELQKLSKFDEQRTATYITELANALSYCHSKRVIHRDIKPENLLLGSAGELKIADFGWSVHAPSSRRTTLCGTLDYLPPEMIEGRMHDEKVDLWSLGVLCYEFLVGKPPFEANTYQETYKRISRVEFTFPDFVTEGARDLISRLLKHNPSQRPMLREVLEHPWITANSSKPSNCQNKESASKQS

Molecules are shown by their SMILES.

Broadly, the ΔTm is the shift of the melting midpoint relative to a reference.

Tyrosine-protein kinase ABL1 (Homo sapiens), sequence (P00519 whole entry): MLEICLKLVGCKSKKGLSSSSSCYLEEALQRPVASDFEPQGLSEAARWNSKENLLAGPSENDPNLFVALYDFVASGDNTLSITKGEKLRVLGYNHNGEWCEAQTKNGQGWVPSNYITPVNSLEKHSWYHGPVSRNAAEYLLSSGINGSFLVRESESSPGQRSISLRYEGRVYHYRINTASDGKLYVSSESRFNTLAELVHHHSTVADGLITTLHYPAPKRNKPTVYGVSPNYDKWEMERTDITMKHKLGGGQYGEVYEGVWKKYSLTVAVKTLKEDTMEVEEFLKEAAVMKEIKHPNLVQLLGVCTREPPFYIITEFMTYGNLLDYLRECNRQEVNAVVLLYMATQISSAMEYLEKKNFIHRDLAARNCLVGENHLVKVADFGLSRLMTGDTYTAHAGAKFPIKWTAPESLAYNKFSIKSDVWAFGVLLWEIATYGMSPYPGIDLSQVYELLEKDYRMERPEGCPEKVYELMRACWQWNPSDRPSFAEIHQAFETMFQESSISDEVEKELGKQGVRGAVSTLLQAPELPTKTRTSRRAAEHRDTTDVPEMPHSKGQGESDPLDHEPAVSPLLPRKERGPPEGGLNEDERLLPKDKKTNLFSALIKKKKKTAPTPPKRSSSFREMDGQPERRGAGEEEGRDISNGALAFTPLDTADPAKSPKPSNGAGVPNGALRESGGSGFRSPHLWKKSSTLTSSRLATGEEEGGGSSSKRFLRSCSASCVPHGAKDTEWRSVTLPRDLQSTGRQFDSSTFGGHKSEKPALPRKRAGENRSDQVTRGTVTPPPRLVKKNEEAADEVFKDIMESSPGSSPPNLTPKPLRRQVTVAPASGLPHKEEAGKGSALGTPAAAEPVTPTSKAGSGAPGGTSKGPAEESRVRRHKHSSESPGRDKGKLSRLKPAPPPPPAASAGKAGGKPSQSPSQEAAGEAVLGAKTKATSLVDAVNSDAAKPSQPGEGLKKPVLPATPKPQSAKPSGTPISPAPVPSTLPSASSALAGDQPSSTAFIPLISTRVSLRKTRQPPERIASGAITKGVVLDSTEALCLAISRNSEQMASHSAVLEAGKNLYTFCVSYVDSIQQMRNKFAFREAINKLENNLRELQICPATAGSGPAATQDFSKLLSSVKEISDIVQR
Glycogen synthase kinase-3 beta (Homo sapiens), sequence (P49841 whole entry, looked up): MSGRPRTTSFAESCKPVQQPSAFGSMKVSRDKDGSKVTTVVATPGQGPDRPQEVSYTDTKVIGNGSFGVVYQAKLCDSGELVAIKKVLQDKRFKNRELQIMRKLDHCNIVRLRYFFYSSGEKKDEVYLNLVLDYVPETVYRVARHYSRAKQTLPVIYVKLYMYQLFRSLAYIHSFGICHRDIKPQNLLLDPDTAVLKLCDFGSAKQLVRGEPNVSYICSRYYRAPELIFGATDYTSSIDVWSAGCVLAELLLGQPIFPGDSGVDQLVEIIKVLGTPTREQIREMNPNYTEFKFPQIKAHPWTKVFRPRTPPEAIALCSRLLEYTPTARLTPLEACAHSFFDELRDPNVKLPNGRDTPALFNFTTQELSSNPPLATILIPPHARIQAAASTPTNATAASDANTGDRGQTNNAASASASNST
Casein kinase I isoform delta (Homo sapiens), sequence (P48730 whole entry, looked up, canonical isoform): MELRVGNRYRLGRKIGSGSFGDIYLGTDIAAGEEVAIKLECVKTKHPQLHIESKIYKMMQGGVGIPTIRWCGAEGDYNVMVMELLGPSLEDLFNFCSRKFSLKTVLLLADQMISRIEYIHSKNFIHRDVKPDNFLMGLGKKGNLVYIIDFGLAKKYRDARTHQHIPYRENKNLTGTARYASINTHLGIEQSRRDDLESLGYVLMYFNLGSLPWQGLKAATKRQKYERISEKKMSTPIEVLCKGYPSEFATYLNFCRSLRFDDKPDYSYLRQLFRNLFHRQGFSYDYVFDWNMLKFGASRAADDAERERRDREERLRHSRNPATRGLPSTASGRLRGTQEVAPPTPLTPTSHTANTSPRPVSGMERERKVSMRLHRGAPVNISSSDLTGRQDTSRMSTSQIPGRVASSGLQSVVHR

In the case of `COc1cc(F)ccc1-c1cc(Nc2cc(CS(C)(=N)=O)ccn2)ncc1F` (stereo not given), the thermal shift (ΔTm) turned out to be 5.35 °C in experiment [1]; 5.7 °C in experiment [2]; 1.19 °C in experiment [3]; 11 °C in experiment [4]; 0.27 °C in experiment [5]; 6.53 °C in experiment [6].

As to `C[C@@H]1CCNC(=O)c2cc3ccc(C(=O)Nc4nc5ccccc5n4CCCN(C)C)cc3n21`, the shift in melting temperature (ΔTm) in experiment [1] was found to be 1.4 °C; in experiment [2], 0.73 °C; in experiment [3], 2.87 °C; in experiment [4], 0.5 °C; in experiment [5] it was 0.36 °C; in experiment [6], 3.79 °C.

Turning to `FC(F)c1cncc(-c2ccc3ncc4nnc(C5=CCCOCC5)n4c3c2)c1`, the ΔTm in experiment [1] amounted to 0.89 °C; in experiment [2] it was 0.55 °C; in experiment [3], 0.33 °C; in experiment [4], 2.58 °C; in experiment [5], 0.41 °C; in experiment [6], 1.62 °C.

As to `Cc1ccc(NC(=O)c2ccc(CN3CC[C@H](N(C)C)C3)c(C(F)(F)F)c2)cc1Nc1nccc(-c2cncnc2)n1`, the ΔTm in experiment [1] was 17.6 °C; in experiment [2] it was 0.7 °C; in experiment [3], 0.73 °C; in experiment [4], 0.08 °C; in experiment [5], 0.9 °C; in experiment [6], 0.26 °C.

With `COc1ccc(CC[C@@H](OC(=O)[C@@H]2CCCCN2C(=O)[C@H](c2cc(OC)c(OC)c(OC)c2)C2CCCCC2)c2cccc(OCCN3CCOCC3)c2)cc1OC`, the ΔTm is -1.71 °C in experiment [1]; -1.5 °C in experiment [2]; -2.54 °C in experiment [3]; -2.19 °C in experiment [4]; -0.05 °C in experiment [5]; -0.45 °C in experiment [6].

On to `CC(=O)Nc1nc(CN2CCC[C@H](Cc3cc(C)nc(C)c3)C2)cs1`, for which the ΔTm is 0.19 °C in experiment [1]; 0 °C in experiment [2]; 0.1 °C in experiment [3]; -0.34 °C in experiment [4]; 0.5 °C in experiment [5]; 0.28 °C in experiment [6].

Take `CN(C(=O)c1cnn2cccnc12)c1cc2c(cc1N1CCOCC1)C(=O)N(C[C@@H](F)C(C)(C)O)C2`: the shift in melting temperature (ΔTm) was 0.37 °C in experiment [1]; -0.41 °C in experiment [2]; -0.06 °C in experiment [3]; -0.42 °C in experiment [4]; 0.49 °C in experiment [5]; -0.66 °C in experiment [6].

Turning to `COc1cc(C(=O)NC2CCN(C)CC2)ccc1Nc1ncc2c(n1)N(C1CCCC1)CC(F)(F)C(=O)N2C`, the ΔTm was 0.35 °C in experiment [1]; 0.09 °C in experiment [2]; 1.15 °C in experiment [3]; -0.4 °C in experiment [4]; 0.38 °C in experiment [5]; 0.78 °C in experiment [6].

In the case of `CCN1C(=O)/C(=C(\NC2CCN(C)CC2)c2ccc3c(c2)OCO3)c2cc(C(C)=O)ccc21`, the ΔTm in experiment [1] stood at 0.4 °C; in experiment [2], 0.54 °C; in experiment [3], 1.8 °C; in experiment [4], 0.62 °C; in experiment [5], 0.05 °C; in experiment [6] it was 0.02 °C.

For `CC(=O)c1c(C)c2cnc(Nc3ccn(C)n3)nc2n(C2CCCC2)c1=O`, the ΔTm is -0.44 °C in experiment [1]; -0.29 °C in experiment [2]; -0.59 °C in experiment [3]; 2.32 °C in experiment [4]; 0.48 °C in experiment [5]; 0.47 °C in experiment [6].

`CN(C)CCC[C@@]1(c2ccc(F)cc2)OCc2cc(C#N)ccc21`: the ΔTm was 0.61 °C in experiment [1]; 0.64 °C in experiment [2]; -0.32 °C in experiment [3]; -0.03 °C in experiment [4]; 0.7 °C in experiment [5]; -0.23 °C in experiment [6].

With `CSc1ccc(C[C@@H](C)C(=O)O)cc1Nc1nc(N2CC[C@H](N(C)C)C2)cc(C(F)F)c1C#N`, the ΔTm stood at 0.42 °C in experiment [1]; 0.56 °C in experiment [2]; 0.3 °C in experiment [3]; 0.05 °C in experiment [4]; 0.24 °C in experiment [5]; 0.19 °C in experiment [6].

Turning to `COc1cc(N[C@@H]2CCCC[C@]2(O)C(F)(F)F)ccc1F`, the ΔTm was 0.29 °C in experiment [1]; 0.72 °C in experiment [2]; 0.65 °C in experiment [3]; -0.31 °C in experiment [4]; 0.4 °C in experiment [5]; -1.49 °C in experiment [6].

In the case of `CN(C)C(=O)c1cc2cnc(Nc3ccc(N4CCN(CCCCNC(=O)COc5cccc6c5C(=O)N(C5CCC(=O)NC5=O)C6=O)CC4)cn3)nc2n1C1CCCC1` (stereo not given), the ΔTm in experiment [1] was 0.61 °C; in experiment [2], 0.81 °C; in experiment [3], -0.24 °C; in experiment [4] it was -0.75 °C; in experiment [5] it was 0.11 °C; in experiment [6] it was 4.38 °C.

With `CCn1c(-c2nonc2N)nc2cncc(C(=O)N3CC[C@H](N)C3)c21`, the shift in melting temperature (ΔTm) in experiment [1] was -0.16 °C; in experiment [2] it was 0.25 °C; in experiment [3] it was 0.4 °C; in experiment [4] it was 6 °C; in experiment [5], 0.69 °C; in experiment [6], 0.77 °C.

Take `Cn1cncc1-c1cn(-c2cccc(C(=O)Nc3cccc(C(F)(F)F)c3)c2)nn1`: the ΔTm in experiment [1] was 7.19 °C; in experiment [2] it was 0.01 °C; in experiment [3], -7.39 °C; in experiment [4] it was -0.16 °C; in experiment [5], -8.38 °C; in experiment [6] it was 1.95 °C.

Turning to `O=C(Nc1cc2cc[nH]c(=O)c2cc1Cl)[C@H]1CNC[C@@H]1c1cccnc1`, the ΔTm in experiment [1] was 0.03 °C; in experiment [2] it was 0.53 °C; in experiment [3], 0.29 °C; in experiment [4], -0.6 °C; in experiment [5] it was 0.49 °C; in experiment [6], -0.12 °C.

Take `CCS(=O)(=O)Nc1cccc(Oc2cncc(Nc3ccc(I)cc3F)c2C(N)=O)c1`: the ΔTm in experiment [1] is 0.95 °C; in experiment [2], 0.72 °C; in experiment [3], -0.53 °C; in experiment [4] it was -0.71 °C; in experiment [5], -2.21 °C; in experiment [6], 1.45 °C.

As for `O=C(NCc1ccc(F)cc1)C1CCN(S(=O)(=O)c2cc(Cl)cc(Cl)c2)CC1`, the ΔTm in experiment [1] is 0.04 °C; in experiment [2], -0.1 °C; in experiment [3], 0.71 °C; in experiment [4], -0.45 °C; in experiment [5] it was 0 °C; in experiment [6] it was 0.52 °C.

`Nc1ncc2c(n1)-c1c([nH]c3ccc(C4CC4)cc13)CCCC2`: the ΔTm is 0.19 °C in experiment [1]; -0.43 °C in experiment [2]; -0.06 °C in experiment [3]; 2.09 °C in experiment [4]; 0.41 °C in experiment [5]; -0.12 °C in experiment [6].

Take `Fc1ccc(-c2c3cccc(C(F)(F)F)c3nn2Cc2ccc(F)cc2Cl)cc1`: the ΔTm in experiment [1] is 0.02 °C; in experiment [2], 0.18 °C; in experiment [3], 0.79 °C; in experiment [4], -1.83 °C; in experiment [5], 0.06 °C; in experiment [6], -1.66 °C.

Turning to `COc1cc2c(cc1CC=C(C)C)C(=O)C[C@@H](c1ccc(O)cc1)O2`, the ΔTm in experiment [1] is 0.53 °C; in experiment [2], 1.21 °C; in experiment [3], 1.23 °C; in experiment [4] it was -0.03 °C; in experiment [5], 0.34 °C; in experiment [6] it was -1.38 °C.

On to `CC(C)(O)c1coc(S(=O)(=O)NC(=O)Nc2c3c(cc4c2CCC4)CCC3)c1`, for which the ΔTm in experiment [1] came to 0.65 °C; in experiment [2], 1.24 °C; in experiment [3] it was 0.37 °C; in experiment [4], 0.29 °C; in experiment [5] it was 0.43 °C; in experiment [6] it was 0.25 °C.

Regarding `Cn1cc(-c2cnc3ccc4ccc(CS(=O)(=O)NCc5ccccn5)cc4c(=O)c3c2)cn1`, the ΔTm was 4.08 °C in experiment [1]; 0.66 °C in experiment [2]; 0.15 °C in experiment [3]; 1.66 °C in experiment [4]; -0.33 °C in experiment [5]; 5.91 °C in experiment [6].

For the compound `CN1C(=O)c2ccccc2N(C)c2nc(Nc3cnn(C4CCNCC4)c3)ncc21`, the ΔTm in experiment [1] came out at 9.76 °C; in experiment [2], 1.04 °C; in experiment [3], 0.9 °C; in experiment [4] it was 0.14 °C; in experiment [5] it was 0.53 °C; in experiment [6], 16.4 °C.

The values above are taken from ChEMBL document CHEMBL5308504, “Tm Shift (DSF) assay results for EUbOPEN Chemogenomics Library” (2023).
